Bioassay records: PubChem, several laboratories
Mcl1 Noxa PPI: Mcl-1/Noxa interaction inhibition | TR-FRET Mcl-1/Noxa peptide binding, 2 h | hit rate 1.5% among 220,000 | inhibition, % at 21.7 µM | Q07820;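 active = compounds that cut the protein-peptide binding signal by more than 50% relative to plate controls in a single-dose test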;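 also: His-tagged Mcl-1 with rhodamine Noxa BH3 peptide and terbium anti-His antibody; 0% = Mcl-1 plus Noxa peptide wells and 100% = peptide-only wells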
Mcl1 Bid PPI: Mcl-1/Bid interaction inhibition. Q07820. TR-FRET Mcl-1/Bid-Dy647 peptide binding, 1536-well. inhibition, % at 21.7 µM. hit rate 0.97% among 220,000;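 active = compounds that cut the binding signal by more than half at the single screening dose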;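 also: His-tagged Mcl-1 with europium anti-His antibody binding Bid BH3 peptide; 0% = Mcl-1 plus peptide wells and 100% = peptide-only wells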
GLD-1 RNA inh: GLD-1-TGE RNA interaction inhibition (C. elegans); Q17339; hit rate 0.44% among 320,000; purified GLD-1 + fluorescein TGE RNA, fluorescence polarization; AID 2280; inhibition, % at 5.96 µM;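 active = percent inhibition above a per-plate cutoff, the plate mean of test compounds plus 3 SD, cut at about 30% in these data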;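 also: 0% = DMSO wells with GLD-1 and probe and 100% = wells lacking GLD-1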
Target sequence (Q17339 whole entry, looked up): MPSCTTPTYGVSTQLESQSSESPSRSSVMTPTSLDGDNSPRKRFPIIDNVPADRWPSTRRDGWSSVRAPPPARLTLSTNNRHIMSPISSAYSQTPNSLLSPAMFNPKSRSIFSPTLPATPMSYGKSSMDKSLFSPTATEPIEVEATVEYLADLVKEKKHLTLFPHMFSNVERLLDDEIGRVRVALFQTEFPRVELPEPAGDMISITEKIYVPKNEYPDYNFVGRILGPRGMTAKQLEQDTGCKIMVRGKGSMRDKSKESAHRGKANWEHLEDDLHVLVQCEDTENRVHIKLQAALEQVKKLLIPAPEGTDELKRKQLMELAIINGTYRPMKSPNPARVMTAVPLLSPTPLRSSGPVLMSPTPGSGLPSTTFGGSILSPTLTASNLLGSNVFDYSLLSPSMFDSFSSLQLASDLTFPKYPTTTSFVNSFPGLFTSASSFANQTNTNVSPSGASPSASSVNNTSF
Bim-Mcl-1: human Bim-Mcl-1 interaction inhibition | Bead-based flow cytometry, Bim peptide-Mcl-1 binding | inhibition, % at 10 µM | hit rate 0.1% among 190,000 | AID 1009; in the data active = inhibition above about 40%;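 also: 0% = no compound tracer wells and 100% = peptide blocker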
BCLXL inh: inhibitors of human Bcl-xL; Q07817; GST-Bcl-xL / FITC-Bim BH3 peptide fluorescence polarization; inhibition, % at 10.9 µM; hit rate 0.7% among 320,000;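 active = inhibition above the mean of all tested compounds plus 3 SD, cutoff set per campaign, cut at about 30% in these data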;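 also: 0% = DMSO wells and 100% = unlabeled Bim-BH3 peptide competitor; inhibitors lower millipolarization by displacing the labeled peptide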
Target sequence (Q07817 whole entry, looked up): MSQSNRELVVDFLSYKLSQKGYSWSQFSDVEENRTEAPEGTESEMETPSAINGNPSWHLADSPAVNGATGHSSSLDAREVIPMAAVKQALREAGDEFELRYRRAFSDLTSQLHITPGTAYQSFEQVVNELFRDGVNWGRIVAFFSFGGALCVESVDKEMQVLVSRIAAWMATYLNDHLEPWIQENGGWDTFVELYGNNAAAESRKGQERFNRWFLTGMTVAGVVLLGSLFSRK
MCL1 BIM primary: inhibitors of human MCL1 binding to BIM-BH3 peptide; Q07820; GST-MCL1 / FITC-Bim-BH3 fluorescence polarization; inhibition, % at 10.9 µM; hit rate 0.68% among 320,000; AID 2057;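 active = inhibition above the mean inhibition of all tested compounds plus 3 SD, set per campaign, cut at about 40% in these data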;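 also: 0% = DMSO wells and 100% = unlabeled Bim-BH3 peptide control; higher means more loss of mP so more displacement of Bim peptide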
Bcl-xL conf: counter-screen for MCL1 inhibitors: confirmation of human Bcl-xL inhibitors; shares compounds with MCL1 BIM primary; GST-Bcl-xL / FITC-Bim BH3 peptide FP binding; inhibition, % at 10.9 µM; hit rate 54% among 1,700; AID 2166;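 active = inhibition above a cutoff equal to the mean inhibition of all tested compounds plus 3 SD, cut at about 30% in these data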;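 also: 0% = DMSO wells and 100% = unlabeled Bim BH3 control peptide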
MCL1 BIM confirm: MCL1-BIM-BH3 interaction inhibition, confirmation | GST-MCL1 / FITC-Bim-BH3 fluorescence polarization | hit rate 61% among 1,700 | inhibition, % at 10.9 µM | shares compounds with MCL1 BIM primary;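 active = inhibition above the average of all tested compounds plus 3 SD, cut at about 40% in these data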;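 also: 0% = DMSO wells and 100% = unlabeled Bim-BH3 control peptide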
The depositor's hits bear a star; . = no result given; + = active, no number. Hits are enriched below; roughly 2.3% of the tested compounds scored in any of these assays.

SMILES | Mcl1 Noxa PPI | Mcl1 Bid PPI | GLD-1 RNA inh | Bim-Mcl-1 | BCLXL inh | MCL1 BIM primary | Bcl-xL conf | MCL1 BIM confirm
O=C(CCc1ccc(S(=O)(=O)N2CCOCC2)cc1)N/N=C/c1ccc(O)c(O)c1O | 73* | 4 | 11 | 0 | 16 | 46* | 23 | 59*
CCOC(=O)CSc1nc(N2CCOCC2)c2c(c1C#N)CC(C)(C)N(C)C2 | -3 | -16 | 73* | 4 | 59* | 56* | 8 | 13
CCc1ccc2nc(NC(=O)c3ccc(N4C(=O)CCC4=O)cc3)sc2c1 | -46 | -28 | 7 | . | -1 | -7 | . | .
O=C(N1CCOCC1)N1CCC(n2nnc3cc(F)ccc32)CC1 | 4 | -10 | 40* | 1 | 76* | 87* | 54* | 62*
CCN(CC1CCCO1)C(=O)CCc1nnc(CCc2ccc(OC)cc2)o1 (stereo not drawn) | . | . | 3 | . | 6 | 4 | . | .
Cc1cc(/C=C(\C#N)c2nc3ccccc3[nH]2)c(C)n1C | 37 | -80 | 133* | -3 | 110* | 122* | 127* | 149*
O=C(/C=C/c1ccc(Br)o1)OCc1nc2ccsc2c(=O)[nH]1 | . | . | 12 | . | 27 | 49* | 37* | 87*
O=c1c(O)cccc2cc(O)c(O)c(O)c12 | 104* | 92* | 22 | . | 86* | 109* | 85* | 103*
c1ccc2c(c1)Nc1cc3ccccc3cc1S2 | 9 | -10 | -7 | . | 0 | 12 | . | .
C=CCn1c(SCC(=O)c2ccc(O)c(O)c2)nnc1-c1ccccc1OC | 19 | -58 | 3 | -2 | 9 | 54* | 9 | 18
CN(C)c1ccc(P(=O)(OCc2ccccc2)C(O)c2ccccc2)cc1 (stereo not drawn) | 4 | -80 | 3 | . | 0 | 0 | . | .
Nc1cc(Nc2ccc(Br)cc2)nc(N)n1 | 14 | -12 | 18 | . | 53* | 50* | 44* | 46*
Clc1ccc(Cn2cnc3ccccc32)cc1 | -2 | -12 | -2 | 1 | 5 | -1 | . | .
CC(=O)Nc1ccc(NC(=O)CSc2nnc(C3CC3)n2C)cc1 | 14 | 3 | -3 | 4 | 6 | 2 | . | .
Nc1nc(=S)c2ncn(C3OC(CO)C(O)C3O)c2[nH]1 (stereo not drawn) | 89* | -119 | -6 | . | 28 | 82* | 15 | 47*
COc1cc(O)sc1C=Nc1ccc(Cl)cc1Cl | 11 | 1 | 7 | -1 | 1 | 3 | . | .
NC(=S)Nc1cccc2cc3ccccc3cc12 | 31 | -62 | 15 | 6 | 57* | 53* | 81* | 95*
NC(=O)C[n+]1cccc2ccccc21 | 47 | -26 | 16 | 2 | 185* | + | 101* | 124*
O=C(CSc1nc2ccccc2s1)NNC(=S)Nc1ccc(Cl)cc1 | -15 | -114 | -1 | 4 | 7 | 43* | 14 | 13
CCOc1ccc2nc(NC(=O)c3ccccn3)sc2c1 | -87 | -117 | -5 | . | -5 | 56* | -2 | -4
O=C(c1ccccc1)c1c2c(cc3sc4ccccc4[n+]13)-c1cccc3cccc-2c13 | 38 | 29 | 55* | 8 | 95* | 116* | 62* | 71*
NC(=O)c1cc2ccc(O)cc2oc1=NCc1ccccc1 | 2 | -11 | 95* | -3 | 129* | 151* | 170* | 199*
C=CCN1C=C2C(=O)C(C)(OC(=O)CCC(=O)OC)C(=O)C(Br)=C2C=C1c1ccc(OC)cc1 (stereo not drawn) | 13 | -124 | 28 | . | 71* | 74* | 52* | 56*
COc1ccc(NC(=O)c2sc3nc(-c4cccnc4)ccc3c2N)cc1 | 43 | 52* | 69* | . | 108* | 112* | 113* | 137*
O=C(CNC(=O)/C=C/c1ccco1)N=Nc1c(O)[nH]c2ccccc12 | . | . | -2 | . | 20 | 42* | 28 | 57*
SMILES | Mcl1 Noxa PPI | Mcl1 Bid PPI | GLD-1 RNA inh | Bim-Mcl-1 | BCLXL inh | MCL1 BIM primary | Bcl-xL conf | MCL1 BIM confirm
COc1ccc(C2C(C(=O)c3cccs3)=C(O)C(=O)N2c2nncs2)cc1 (stereo not drawn) | 10 | -8 | 114* | 4 | 139* | 161* | 144* | 165*
CN1CCc2c(sc(NC(=O)c3cc(Cl)sc3Cl)c2C(N)=O)C1 | . | . | -8 | . | 1 | 48* | 7 | 13
O=C(CN1C(=O)/C(=C2\SC(=S)N(CCS(=O)(=O)O)C2=O)c2ccccc21)Nc1cccc(Br)c1 | . | . | 0 | . | 21 | 103* | 26 | 94*
NC(=O)c1cc2c3ccccc3ccn2c1-c1ccccc1 | 3 | -116 | 51* | . | 50* | 59* | 23 | 27
C[C@H](CO)N1C[C@H](C)[C@@H](CN(C)S(=O)(=O)c2ccc(F)cc2)Oc2c(NC(=O)Cc3ccccc3)cccc2C1=O | . | . | -4 | . | . | . | . | .
CN(CC(=O)Nc1ccccc1Cl)C1CCCCC1 | . | . | -2 | . | 8 | 3 | . | .
S=C(Nc1ccc2nc(-c3ccccn3)c(-c3ccccn3)nc2c1)N1CCCCC1 | 9 | -31 | . | 0 | . | . | . | .
C[C@H](CO)N1C[C@H](C)[C@@H](CN(C)S(=O)(=O)c2cn(C)cn2)Oc2ccc(NC(=O)Cc3ccccc3)cc2C1=O | . | . | 3 | . | . | . | . | .
c1ccc(COCCC2CO2)cc1 (stereo not drawn) | . | . | 5 | . | 6 | 1 | . | .
O=C1C2CC=C(Cl)CC2C(=O)N1CCc1c[nH]c2ccccc12 (stereo not drawn) | 19 | -46 | -3 | 5 | -1 | 0 | . | .
CN1CCN(S(=O)(=O)c2ccc(Br)c3ccccc23)CC1 | . | . | 5 | . | 0 | -6 | . | .
CCc1nnc(NC(=O)CSc2sc3c(O)cc(=O)[nH]c3c2C#N)s1 | . | . | -3 | . | 26 | 48* | 32* | 58*
CN(C)CC(C(=O)c1ccccc1)c1ccccc1 (stereo not drawn) | 14 | 6 | 3 | 0 | 2 | -5 | . | .
COc1ccc(N)c2c1C(=O)c1ccccc1C2=O | 32 | -92 | 14 | 11 | 16 | 23 | . | .
CCCOc1ncnc2c1[nH]c1ccc(OC)cc12 | 12 | -2 | -1 | . | 11 | 0 | . | .
COc1ccc(C(=O)NNC2=Nc3cccc4cccc2c34)cc1 | 1 | -7 | -3 | 0 | -5 | -5 | . | .
